Source: PubChem BioAssay
hgDAF12 agonist = activates the H. glycines DAF-12 receptor ligand-binding domain | activation, % at 6.8 µM | actives 1.8% (n = 370,000) | AID 687014 | HEK293 GAL4-hgDAF12 UAS-luciferase reporter, agonist luminescence; normalized to butyrate control;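 active means activation above a cutoff set at the mean of all screened compounds plus 3 SD, cut at about 10% in these data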
DAX1 inh-1 = inhibitors of human orphan nuclear receptor DAX1 (NR0B1); actives 0.99% (n = 340,000); inhibition, % at 6.75 µM; HEK293 Gal4-DAX1 luciferase reporter, luminescence; P51843; AID 504766;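 active means inhibition above the mean over all tested compounds plus 3 SD, cut at about 4.2% in these data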;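 further: inhibition shows as a rise in luminescence from relieved DAX1 repression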
Target sequence (P51843 207-470 limits assumed): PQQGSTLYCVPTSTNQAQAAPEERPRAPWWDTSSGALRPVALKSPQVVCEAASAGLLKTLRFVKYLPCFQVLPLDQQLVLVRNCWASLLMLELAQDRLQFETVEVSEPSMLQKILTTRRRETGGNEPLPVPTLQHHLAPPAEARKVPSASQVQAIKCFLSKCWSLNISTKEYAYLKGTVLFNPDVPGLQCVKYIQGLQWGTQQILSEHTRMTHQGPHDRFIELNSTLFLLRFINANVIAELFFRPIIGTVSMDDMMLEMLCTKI
DAX1 inh-2 = inhibitors of DAX1 repression of SF-1 activated StAR promoter; AID 652010; inhibition, % at 6.8 µM; actives 1.1% (n = 370,000); HEK293T StAR-luciferase reporter, SF-1/DAX-1 repression relief;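 active means inhibition above the mean over all tested compounds plus 3 SD, cut at about 3.6% in these data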;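 further: higher inhibition means more luminescence from relief of DAX-1 repression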
hcDAF12 agonist = H. contortus DAF-12 activation, primary screen | HEK293 hcDAF-12 lit1-tk-luc reporter, luminescence; 0% DMSO, 100% Δ7-dafachronic acid | activation, % at 6.8 µM | actives 1.4% (n = 370,000) | AID 652067;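 active means activation above the mean of all tested compounds plus 3 SD, cut at about 5.5% in these data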
ssDAF-12 act = activators of S. stercoralis DAF-12 nuclear receptor; HEK293 ssDAF-12/GRIP1 lit1-tk-luc reporter, luminescence; % of 3 µM dafachronic acid response; activation, % at 6.8 µM; actives 1% (n = 370,000);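 active means activation above the mean over all tested compounds plus 3 SD, cut at about 0.9% in these data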
AHR act = human AHR activation; P35869; AHR-responsive luciferase reporter cells, luminescence; activation, % at 5 µM; actives 2.5% (n = 320,000); in the data active means activation above about 47%
Hits are given with their value; n = inactive; x = no result given. In the library only some 5.7% were active in any assay of this set; here they are far more common.

SMILES | hgDAF12 agonist | DAX1 inh-1 | DAX1 inh-2 | hcDAF12 agonist | ssDAF-12 act | AHR act
O=C(NCCc1ccccc1)c1[nH]c(C(F)(F)F)nc1-c1ccccc1 | n | x | n | n | 1.2 | x
CC(C(=O)Nc1nccs1)c1ccc([N+](=O)[O-])cc1 (configuration not stated) | n | n | n | n | n | n
Cn1nc(C(F)(F)F)cc1C(=O)Nc1ccc(Cl)cc1 | n | n | n | n | n | 68.9
CCC(C(=O)Nc1ccc2c(c1)OCCO2)n1c(=O)[nH]c2ccccc2c1=O (configuration not stated) | n | n | n | n | n | n
Cc1c(NS(=O)(=O)c2ccc3c(c2)OCCO3)cccc1-c1nc2cccnc2s1 | n | n | n | n | n | n
O=C(COc1cc2oc(=O)c3c(c2cc1Cl)CCCC3)N1C[C@H]2C[C@@H](C1)c1cccc(=O)n1C2 | n | 5.7 | n | n | n | n
Cc1ccc2nc(SCC(=O)NNC(=O)c3ccccc3)[nH]c2c1 | n | n | n | n | n | 52
COC(=O)c1cccc(Nc2ncnc3ccc(C)cc23)c1 | n | n | n | n | n | n
S=c1[nH]nc(-c2ccccc2)n1/N=C/c1ccc(-c2ccccc2Cl)o1 | n | n | n | n | n | 52.8
O=C(CCCc1nc(-c2ccccc2)no1)NC1CCCCC1 | n | n | n | n | 1.1 | n
COc1ccc2c(c1)CNC2CS(=O)(=O)NCc1ccc(F)cc1 (configuration not stated) | n | x | n | n | n | x
Cc1ccc(C)c(-c2nc3ccc(N)cc3[nH]2)c1 | n | n | n | n | n | n
C=C(C)Cn1c(SCC(=O)N/N=C/c2c(O)ccc3ccccc23)nc2ccccc2c1=O | n | n | n | 6.0 | n | n
Cc1nc2ccccc2c(N)c1C(=O)/C=C/c1ccccc1 | n | n | n | n | n | n
O=C(NC(=O)c1cnccc1C(F)(F)F)Nc1ccccc1 | n | n | n | n | n | n
COc1ccc(NC(=O)Cc2ccc(C)c(C)c2)cc1S(=O)(=O)N1CCCCC1 | n | n | n | n | n | n
Brc1ccc(NC2=Nc3ccccc3CC2)cc1 | n | n | n | n | n | n
CCCN1C2CCCC1CC(NC(=O)c1ccccc1OCC)C2 (configuration not stated) | n | n | n | n | 0.9 | n
CNC(=O)CN(c1ccc(F)cc1)S(=O)(=O)c1cc(C)ccc1OC | n | 4.3 | n | n | n | n
c1ccc(COc2ccc(-c3sc(Nc4ccccc4)n[n+]3-c3ccccc3)cc2)cc1 | x | x | x | x | x | 79.9
COc1ccc(CC2(CO)CCN(Cc3ccncc3)CC2)cc1 | n | n | n | n | n | n
Cc1c(C(=O)NCC2CCCO2)oc2ccccc12 (configuration not stated) | n | n | n | n | n | n
O=c1[nH][nH]c2c1[C@H](CCc1cccc(Cl)c1)O[C@H](C1CC1)C2 | n | x | n | n | n | x
O=C(c1ccccc1)n1ccc2ccc(-c3ccc4ccn(Cc5ccccc5)c4c3)cc21 | 11 | x | n | n | n | x
NNC(=O)/C(=C\c1ccc(Br)cc1)NC(=O)c1cccs1 | n | n | n | n | n | n
SMILES | hgDAF12 agonist | DAX1 inh-1 | DAX1 inh-2 | hcDAF12 agonist | ssDAF-12 act | AHR act
c1ccc(-c2ccc(-c3nc(-c4cccnc4)no3)cc2)cc1 | n | n | 3.8 | n | n | n
COc1ccc2oc(=Nc3cccc(F)c3)c(C(N)=O)cc2c1 | n | n | n | n | n | n
Cc1ccc(C2=N/C(=C/N3CCOCC3)C(=O)O2)cc1 | n | n | n | n | n | 57.2
CN(Cc1nc(-c2ccccc2)no1)C1CCOCC1 | 11 | 4.8 | n | n | n | n
O=C(NCc1ccccc1Cl)c1ccc(S(=O)(=O)Nc2cccc(C(F)(F)F)c2)cc1 | n | n | n | n | n | n
Cc1cc(C)c(C#N)c(Nc2ccc(F)cc2)n1 | n | n | n | n | n | 74.5
COc1ccccc1OCC(=O)/C=C1/N(C)c2ccccc2C1(C)C | n | n | n | n | n | n
COC(=O)c1ccc2ccccc2n1 | x | x | x | x | x | n
CCOc1ccc(Cc2c(Cl)nc(N)nc2Cl)cc1 | n | n | n | n | n | n
COc1ccc(Cl)cc1S(=O)(=O)NC(C)c1cnn(-c2ccccn2)c1C (configuration not stated) | n | n | n | n | n | x
Cc1ccc(/C=N/NC(=O)Nc2ccccc2)o1 | 11 | n | n | n | n | n
CN(C(=O)COC(=O)C1CSC2(C)CCC(=O)N12)c1ccccc1 (configuration not stated) | n | n | n | n | n | n
Cc1cc2oc(=O)cc(CN3CCc4ccccc43)c2cc1Cl | n | n | n | n | n | 50
C=CCNC(=O)c1ccsc1N | n | x | 4.2 | n | n | x
COc1cccc(CC(=O)OCC(=O)Nc2c(C)nn(-c3ccccc3)c2C)c1 | n | 7.0 | n | n | n | x
CC(=O)c1cccc(NC(=O)C2CCCC2)c1 | n | n | n | n | n | n
